In this assay the test system is Toxoplasma gondii RH (in HFF). The experiment in a line: parasite growth relative to the screen mean (all compounds = 100%); higher = less inhibition of parasite growth. As to conditions: 5 µM; 72 h; oxygen 21 %. In outline: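 Library compounds, held as 10 mM DMSO stocks, were pinned to 5 µM final onto confluent human foreskin fibroblasts in 96-well plates. The cells were infected within 2 h with RH β-Gal–GFP Toxoplasma (MOI 1:5), grown 72 h at 21% O2, and assayed for parasite number by CPRG β-Gal using in-plate standard curves. Growth is reported relative to the screen mean, in which all compounds = 100%, averaged over two screens, and CellTiter-Blue checked uninfected host-cell viability.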

Each structure is given as a SMILES string. Where a name gives a salt, the structure may show the parent alone. ± gives the standard deviation of the averaged measurements. Some results are limits rather than exact numbers.

`CC(=O)NNC(=O)N1Cc2ccccc2Oc2ccc(Cl)cc21` yielded a parasite growth of 136 ± 40%.
`O=[N+]([O-])c1cc2nc(O)c(O)nc2cc1[N+](=O)[O-]` returned a parasite growth of 91.7 ± 27%.
For `CCCCCCCCCCC(C)(C)C(=O)Nc1c(OC)cc(OC)cc1OC` the value was 27.8 ± 5.4%; for `COc1ccc(CCN(C)CCc2ccc(OC)c(OC)c2)cc1OC` [YS-035 hydrochloride], 136 ± 23%; for `CCOCC(O)COc1ccc(NC(=O)CC[S+](C)C)cc1` (stereo not given) [Suplatast tosylate], 75 ± 16%.
Regarding `CNC(=O)[C@@H](Cc1ccccc1)N(C)C(=O)[C@@H](Cc1ccc2ccccc2c1)N(C)C(=O)/C=C/CC(C)(C)N` [Tabimorelin], the parasite growth is 135 ± 20%.
In turn, `CCOC(=O)c1ncc2[nH]c3cccc(OC(C)C)c3c2c1C` gave a parasite growth of 101 ± 26%.
For the compound `CN[C@H]1CC[C@@H](c2ccc(Cl)c(Cl)c2)c2ccccc21` [Sertraline hydrochloride], the parasite growth stood at 29.3 ± 4.4%.
In turn, `Cc1cccc(C(=O)NCN2CCN(c3ccccc3C#N)CC2)c1` had a parasite growth of 133 ± 7.4%.
With `NS(=O)(=O)c1cccc2c1c([N+](=O)[O-])cc1nc(O)c(O)nc12` [NBQX disodium salt] the figure was 112 ± 14%.
Compound `C[C@H](NC(=O)/C(C#N)=C/c1ccc(O)c(O)c1)c1ccccc1` [Tyrphostin B44, (+) enantiomer] displayed a parasite growth of 154 ± 41%.
For `O=C(Nc1cccc2cccnc12)c1ccc(N2C(=O)[C@@H]3[C@H](C2=O)[C@@H]2C=C[C@H]3C2)cc1` [endo-IWR 1] the value was 113 ± 21%.
For `COc1cc(/C=C(\C#N)C(N)=O)cc(CSc2nc3ccccc3s2)c1O` the value was 128 ± 3.3%; for `C[C@@H](N)[C@H]1CC[C@H](C(=O)Nc2ccncc2)CC1`, 92.3 ± 21%; for `CCCCCCCCCCCC1=C(O)C(=O)C=C(O)C1=O` [Embelin], 122 ± 4.3%.
Take `Oc1cc(O)cc(/C=C/c2ccc(O)c(O)c2)c1` [Piceatannol]: the parasite growth was determined as 145 ± 42%.
With `Cn1cnc2c(NCc3ccccc3)nc(NCCO)nc21` [Olomoucine] the figure was 127 ± 7.9%; with `Cc1ccc(/C(=C\CN2CCCC2)c2ccccn2)cc1` [trans-Triprolidine hydrochloride], 96.7 ± 39%.
With `C=C1C(=O)O[C@@H]2/C=C(\C)CC/C=C(\C)CC[C@@H]12` [Costunolide] the figure was 30.7 ± 25%.
For `COc1cc(OC)c(C(=O)CCCCN2CCC3(CC2)NC(=O)NC3=O)cc1NS(=O)(=O)c1ccc(C(F)(F)F)cc1` the value was 109 ± 11%; for `CCc1ccc(OCc2ccccc2C(=O)Nc2ccc3nc(C)cc(N)c3c2)cc1`, below 0%.
Compound `C=CC(=O)c1ccc2ccccc2c1` had a parasite growth of 70.4 ± 7.8%.
Regarding `Nc1nnc(Sc2ncc([N+](=O)[O-])s2)s1`, the parasite growth came to 116 ± 26%.
For `OCC(CO)N[C@H]1C[C@](O)(CO)[C@@H](O)[C@H](O)[C@H]1O` [Voglibose] the value was 68.07 ± 0.24%.
For `Cc1cc(Cn2cnc3c2CC(C(=O)O)N(C(=O)C(c2ccccc2)c2ccccc2)C3)ccc1N(C)C` (stereo not given) the value was 130 ± 23%; for `CC(=O)NCCc1c(Cc2ccccc2)[nH]c2ccccc12` [Luzindole], 75.1 ± 29%.
For `CC(C)NCCN(C(C)C)S(=O)(=O)c1ccc(Cl)cc1Cl` the value was 142 ± 34%; for `Nc1ncnc2c1ncn2[C@@H]1O[C@H](CO)C[C@H]1O` [Cordycepin], 122 ± 20%.
In the case of `CCN1CCCC1CNC(=O)c1cc(S(=O)(=O)CC)c(N)cc1OC` (stereo not given) [Amisulpride], the parasite growth was 115 ± 14%.
With `Nc1ncn([C@H]2C[C@H](O)[C@@H](CO)O2)c(=O)n1` [Decitabine] the figure was 119 ± 9.9%; with `COc1ccc(NS(=O)(=O)c2ccc(I)cc2)cc1N1CCN(C)CC1`, 122 ± 17%; with `CCCCCS(=O)(=O)CCCCCCCCCCn1c(-c2ccc(O)cc2)c(C)c2cc(O)ccc21`, 132 ± 30%.
For `O=C(c1ccc(F)cc1)C1CCN(CCn2c(=S)[nH]c3ccccc3c2=O)CC1` [Altanserin hydrochloride] the value was 135 ± 6.3%; for `COc1ccc2[nH]c(I)c(CCNC(C)=O)c2c1` [2-Iodomelatonin], 106 ± 4.9%; for `Cc1cccc(C)c1NC(=O)C[N+](C)(C)C`, 123 ± 18%.
With `Oc1cc2c(c(Cl)c1O)CCNCC2c1ccccc1` (stereo not given) the figure was 103 ± 32%; with `O=C(NCCCCCCNC(=O)ON=C1CCCCC1)ON=C1CCCCC1`, 28.7 ± 2.9%.
As for `Nc1cc(N2CCCCC2)nc(N)[n+]1[O-]` [Minoxidil], the parasite growth was 111 ± 13%.
With `c1cc2c(cc1C1CCCCC1)c1c3n2CCNC3CCC1` (stereo not given) [Tetrindole mesylate], the parasite growth was found to be 13.2 ± 2.2%.
For `CC1=C(C(=O)OCCN(Cc2ccccc2)c2ccccc2)C(c2cccc([N+](=O)[O-])c2)C(P2(=O)OCC(C)(C)CO2)=C(C)N1` (stereo not given) [Efonidipine hydrochloride monoethanolate] the value was 58 ± 3.9%.
